In PubChem BioAssay (Tox21):
“And” between values parts separate entries of the source, which are not always exact repeats. Equal entries are not always repeated. Inconclusive results are not listed. A call without a number means that no potency is given here. The source made the active and inactive calls. Unless noted, the call rests on the fitted dose curve; in most records, active means well fitted curve in the direction sought with a large enough effect in the repeat runs; inconclusive means weak or mixed curves; inactive means no such curve, though single readings can be large; an effect the other way counts as inactive or inconclusive.

Assays:
[1] = qHTS assay for small molecule agonists of the p53 signaling pathway - cell viability (AID 651633; calls by dose curve;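 further: p53RE-bla HCT reporter cells with a stable beta-lactamase p53 reporter; nearly all actives have a fitted effect of over 30% in size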)
In short: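 p53RE-bla cells, seeded at 4,000 per well and rested 5 h at 37 C/5% CO2, received compounds in DMSO for 16 h at 37 C. CellTiter-Glo was then added, and luminescence was read after 30 min at room temperature to gauge cytotoxicity.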

[2] = qHTS assay for small molecules that induce genotoxicity in human embryonic kidney cells expressing luciferase-tagged ATAD5 - cell viability (AID 651634; calls by dose curve; further: nearly all actives have a fitted effect of over 25% in size; further: potency means the concentration at half of the fitted maximal effect)
In short: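 After 15.5 hr incubation with compound at 37C, 5% CO2, HEK293T ATAD5-luciferase cells received CellTiter-Fluor reagent; fluorescence intensity was quantified following 30 min at 37C.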

[3] = qHTS assay for small molecule disruptors of the mitochondrial membrane potential - cell viability (AID 720634; calls by dose curve; further: nearly all actives have a fitted effect of over 20% in size; further: potency means the concentration at half of the fitted maximal effect)
In short: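 ATP-based luminescent viability readout (CellTiter-Glo, 30 min, room temperature) in HepG2 cells multiplexed with the m-MPI membrane potential dye; compound exposure lasted 1 hr at 37 C.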

[4] = qHTS assay for small molecule disruptors of the mitochondrial membrane potential (AID 720635); further: potency means the concentration at half of the fitted maximal effect
In short: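 HepG2 cells (2,000/well) attached overnight at 37C, then took compound for 1 hr at 37C, 5% CO2. Mito-MPS dye was added for 30 min; fluorescence was read at 490/535 nm (monomers) and 540/590 nm (aggregates).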

[5] = qHTS assay to test for compound auto fluorescence at 535 nm (green) in HepG2 cells (AID 720675)
[6] = qHTS assay to test for compound auto fluorescence at 460 nm (blue) in HEK293 cells (AID 720678)
In short: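 Intrinsic compound fluorescence is recorded in live HEK293 cultures after overnight incubation at 37C, 5% CO2, using excitation 405 nm and emission 460 nm. Values are referenced to triamterene.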

[7] = qHTS assay to test for compound auto fluorescence at 590 nm (red) in HEK293 cells (AID 720679)
In short: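 Red autofluorescence, HEK293 cells: 2,000 cells/well; attach 4-5 hr 37C; add 23 nL cpd or DMSO; incubate o/n 37C 5% CO2; read Ex540/Em590; Rose Bengal sodium reference.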

[8] = qHTS assay to test for compound auto fluorescence at 535 nm (green) in HEK293 cells (AID 720680)
[9] = qHTS assay to test for compound auto fluorescence at 460 nm (blue) in HEK293 cell free culture (AID 720681)
In short: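 Test compounds were pinned into cell-free culture medium (DMEM with 10% FBS) and fluorescence was read directly at Ex/Em 405/460 nm. Signals were expressed as fluorescence equivalents of triamterene, with DMSO vehicle as control.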

[10] = qHTS assay to test for compound auto fluorescence at 535 nm (green) in HEK293 cell free culture (AID 720682)
In short: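 Green-channel intensity (Ex/Em 485/535 nm) was recorded from compound-treated wells containing only DMEM with 10% FBS. Fluorescein provided the equivalency standard.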

[11] = qHTS assay to test for compound auto fluorescence at 590 nm (red) in HEK293 cell free culture (AID 720683)
In short: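 Tox21 10K library compounds were pinned into cell-free DMEM with 10% FBS and fluorescence was read at excitation 540 nm. Activity is expressed as Rose Bengal sodium equivalency.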

[12] = qHTS assay to test for compound auto fluorescence at 590 nm (red) in HepG2 cell free culture (AID 720684)
In short: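 Readout: intrinsic compound fluorescence at 590 nm emission after 540 nm excitation, scaled to Rose Bengal sodium. Matrix was cell-free MEM with 10% FBS; DMSO vehicle wells served as control.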

[13] = qHTS assay to test for compound auto fluorescence at 460 nm (blue) in HepG2 cell free culture (AID 720685)
In short: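 Cell-free plates of MEM plus 10% FBS received 23 nL compound or DMSO vehicle; blue-channel (405/460 nm) intensity scored against triamterene as reference fluorophore.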

[14] = qHTS assay to test for compound auto fluorescence at 535 nm (green) in HepG2 cell free culture (AID 720686)
[15] = qHTS assay to test for compound auto fluorescence at 460 nm (blue) in HepG2 cells (AID 720687)
In short: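 Cells (2,000/well in MEM with 10% FBS) attached overnight at 37 C, then were exposed to compound or DMSO for 1 hr at 37 C, 5% CO2. Fluorescence read at Ex/Em 405/460 nm, expressed as triamterene-equivalent signal.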

[16] = qHTS assay for small molecules that induce genotoxicity in human embryonic kidney cells expressing luciferase-tagged ATAD5 (AID 651632); further: nearly all actives have a fitted effect of over 15% in size
In short: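 Quantitative HTS in HEK293T expressing luciferase-tagged ATAD5, whose levels rise upon DNA damage. Exposure ran 16 hr at 37C and 5% CO2, with luminescence read 30 min after Amplite addition at room temperature.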

[17] = qHTS assay to test for compound auto fluorescence at 590 nm (red) in HepG2 cells (AID 720674)
In short: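 Rose Bengal sodium served as the red fluorophore standard. HepG2 monolayers (overnight attachment, MEM with 10% FBS) were exposed to test compounds for 1 hr at 37 C and read at Ex 540/Em 590 nm.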

[18] = molecular target: Glucocorticoid receptor (Homo sapiens) (UniProt P04150); experiment: qHTS assay to identify small molecule agonists of the glucocorticoid receptor (GR) signaling pathway (AID 720691; active means well fitted activation curve with a large enough effect in the signal ratio in the repeat runs, not every such curve was filed as active; the % refers to the signal ratio); conditions: GR-bla HeLa, beta-lactamase reporter ratio, 18 h; activation: at 62.4 µM (top of the series) unless noted
Glucocorticoid receptor (Homo sapiens), sequence (P04150 whole entry, looked up): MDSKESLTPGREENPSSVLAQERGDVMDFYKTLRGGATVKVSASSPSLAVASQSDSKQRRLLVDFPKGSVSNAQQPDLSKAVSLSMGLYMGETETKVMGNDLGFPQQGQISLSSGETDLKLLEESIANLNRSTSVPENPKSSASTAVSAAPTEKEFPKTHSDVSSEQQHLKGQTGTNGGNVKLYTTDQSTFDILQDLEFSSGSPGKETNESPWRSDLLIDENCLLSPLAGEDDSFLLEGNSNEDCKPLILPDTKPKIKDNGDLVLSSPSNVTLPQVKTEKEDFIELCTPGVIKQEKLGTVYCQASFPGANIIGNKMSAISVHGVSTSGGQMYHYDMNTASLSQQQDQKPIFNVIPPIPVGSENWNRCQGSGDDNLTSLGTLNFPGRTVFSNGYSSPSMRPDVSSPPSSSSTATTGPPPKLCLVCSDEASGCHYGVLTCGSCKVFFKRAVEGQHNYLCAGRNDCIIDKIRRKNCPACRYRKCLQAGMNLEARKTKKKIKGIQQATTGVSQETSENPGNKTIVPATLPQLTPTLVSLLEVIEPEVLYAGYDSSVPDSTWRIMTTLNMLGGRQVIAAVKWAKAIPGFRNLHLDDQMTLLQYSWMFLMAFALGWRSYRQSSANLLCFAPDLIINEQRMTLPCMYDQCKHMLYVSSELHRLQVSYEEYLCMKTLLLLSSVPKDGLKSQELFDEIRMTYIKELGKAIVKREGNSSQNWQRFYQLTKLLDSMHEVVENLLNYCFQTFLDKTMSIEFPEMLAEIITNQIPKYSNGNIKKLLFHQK
In short: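 Cells: GR-bla HeLa, endogenous GR with stably integrated GRE-beta-lactamase reporter. Treatment 18 h, 37 C, compounds delivered in DMSO. Detection via LiveBLAzer B/G FRET substrate, 2 h RT, fluorescence intensity.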

[19] = molecular target: Glucocorticoid receptor (Homo sapiens) (UniProt P04150); experiment: qHTS assay to identify small molecule antagonists of the glucocorticoid receptor (GR) signaling pathway (AID 720692; active means well fitted inhibition curve with a large enough effect in the signal ratio in the repeat runs, not every such curve was filed as active; the % refers to the signal ratio)
In short: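 Quantitative HTS in antagonist format: HeLa cells expressing endogenous GR and a stably integrated GRE-bla reporter, stimulated with 5 nM dexamethasone (final) alongside test compounds for 18 h.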

Compound | Potency [1] | Potency [2] | Potency [3] | Potency [4] | outcome [5] | Potency [6] | outcome [7] | outcome [8] | Potency [9] | outcome [10] | outcome [11] | outcome [12] | Potency [13] | outcome [14] | outcome [15] | Potency [16] | outcome [17] | Potency [18] | Potency [19]
Oc1ccc2ccccc2c1N=Nc1ccccc1 | inactive | 30.6 µM (active) and 48.6 µM (active) | 27.3 µM (active) | 3.06 µM (active) and 6.11 µM (active) | inactive | inactive | inactive | inactive | inactive | inactive | inactive | inactive | inactive | inactive | inactive |  |  |  | 
CN(C)c1cccc(O)c1 | inactive | inactive | inactive | 10.9 µM (active) | inactive | inactive |  | inactive | inactive | inactive | inactive | inactive | inactive | inactive |  | inactive | inactive | inactive | inactive
CC1COc2ccccc2N1C(=O)C(Cl)Cl (configuration not stated) |  | inactive | inactive |  | inactive | inactive |  | inactive | inactive | inactive | inactive | inactive | inactive | inactive | inactive |  |  | inactive | 
Cc1cc(NS(=O)(=O)c2ccc(N)cc2)no1 |  |  | inactive | inactive | inactive | inactive | inactive | inactive | inactive | inactive | inactive | inactive | inactive | inactive | inactive |  | inactive | inactive | inactive
CCCCCCCCCC(=O)O | inactive | inactive |  |  | inactive | inactive | inactive | inactive | inactive | inactive | inactive | inactive | inactive | inactive |  | inactive |  | inactive | inactive
Cc1cc(O)cc(C)c1Cl | inactive | inactive | inactive |  | inactive | inactive | inactive | inactive | inactive | inactive | inactive | inactive | inactive | inactive | inactive |  | inactive | inactive | inactive
O=C1N=C(O)CN1/N=C/c1ccc(-c2ccc([N+](=O)[O-])cc2)o1 |  | inactive | inactive |  | inactive | inactive | inactive | inactive | inactive | inactive | inactive | inactive | inactive | inactive |  |  |  | inactive | inactive
CC1=CC[C@H]2C[C@@H]1C2(C)C | inactive | inactive |  |  | inactive | inactive | inactive | inactive | inactive | inactive | inactive | inactive | inactive | inactive | inactive | inactive | inactive |  | 
O=S(=O)(Oc1ccc(Cl)cc1Cl)c1ccccc1 |  | inactive |  | 27.8 µM (active) and 61.1 µM (active) | inactive | inactive |  | inactive | inactive | inactive | inactive | inactive | inactive | inactive | inactive |  | inactive |  | 
CC(C)(N=C=O)c1cccc(C(C)(C)N=C=O)c1 |  | inactive | inactive |  | inactive | inactive | inactive | inactive | inactive | inactive | inactive | inactive | inactive | inactive | inactive | inactive |  | inactive | inactive
CCCCOCCOCCOC(=O)CCCCC(=O)OCCOCCOCCCC |  | inactive | inactive |  | inactive | inactive |  | inactive | inactive | inactive | inactive | inactive | inactive | inactive | inactive | inactive | inactive | inactive | inactive
